A selection: hits, their analogues and other compounds. The true share with any hit is near 2.5%.
HSF-1 act = increases HSF-1 driven luciferase reporter signal; AID 504408; activation, % at 9 µM; NIH3T3-HGL HSF-1 luciferase reporter, MG132, 8 h; 100% = twice DMSO control signal; actives 1.7% (n = 300,000);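 active = mean replicate activation of at least 50% with a set share of replicates each reaching 50%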;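 note: 0% = median of the neutral control wells and 100% = twice that signal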
HSF1 inhib = HSF1 inhibition | NIH3T3-HGL HSE-luciferase, MG132-induced, luminescence 8 h; stronger effect = lower value | activity change, negative = inhibition, % at 7.5 µM (by protocol) | actives 0.77% (n = 300,000);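 active = more than half of replicate wells show activity change below -50%, luminescence cut by over half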;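 note: luciferase reports HSF-1 transcriptional activity via heat shock element; 0% = median of DMSO wells and -100% = zero luminescence signal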
NPR2 activator = GC-B (human) receptor activation | P20594 | HEK293-GC-B cells, CNP EC30, cGMP TR-FRET; 0% at EC30 CNP, 100% saturating CNP | activation, % at 10 µM | actives 0.11% (n = 370,000) | AID 1920062;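 active = activation at 10 µM reaching about 35% in either raw or pattern-adjusted values, limit read from the data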
DYRK1A inh = blocks rat Dyrk1A kinase activity | ADP-Glo luminescence, NFATc1 peptide | inhibition, % at 12.5 µM | actives 0.43% (n = 310,000); in the data active = inhibition above about 50%;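 note: plate controls were vehicle with enzyme for no effect and no enzyme for full effect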
aDG glyco up = increases alpha dystroglycan glycosylation. Pro5-aDG cells, alpha-DG glycosylation AlphaScreen (IIH6); 0% Pro5, 100% B10-LARGE cell signal. activation, % at 10 µM. actives 0.22% (n = 360,000). AID 624168;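 active = activation of at least 8% versus controls, or a plate z-score of at least 8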;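 note: Pro5 are CHO cells carrying HIG-tagged alpha-DG that lacks glycosylation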
NPR1 activator = GC-A (human) enzyme activation | P16066 | HEK293 GC-A cells, cGMP TR-FRET, EC30 ANP; 0% at EC30 ANP, 100% saturating ANP | activation, % at 10 µM | actives 0.14% (n = 370,000); in the data active = activation above about 40%
aDG glyco conf = confirmation of alpha dystroglycan glycosylation activators; Pro5-aDG cells, alpha-DG glycosylation, IIH6 AlphaLISA; scaled to LARGE-overexpressing B10 cells as 100%; activation, % at 10 µM (by protocol); actives 17% (n = 600); shares compounds with aDG glyco up;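 active = activation of at least 7% in one or more replicates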;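 note: cells exposed to compound for two days before detection; 0% = DMSO-treated Pro5 cells and 100% = DMSO-treated B10-LARGE cells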
An asterisk follows results filed as active; · = no result shown.

SMILES	HSF-1 act	HSF1 inhib	NPR2 activator	DYRK1A inh	aDG glyco up	NPR1 activator	aDG glyco conf
NC(=O)CCCn1c(C(=O)c2ccc(Cl)cc2)c2ccc([N+](=O)[O-])cc2[n+]1[O-]	20	8	-5	4	1	-2	·
Cc1nnc(N/N=C/c2ccccc2F)n1N	38	15	-3	-3	0	6	·
O=Cc1ccc(OCc2ccc3c(c2)OCO3)cc1	47	30	4	4	0	5	·
COCC(C)N=C1NN=C(c2cc(C)n(Cc3ccccc3Cl)c2C)CS1 (stereo unspecified)	-16	-5	7	-1	5.6*	-3	0
COc1ccc(C(=O)N/N=C/c2ccccn2)cc1	·	·	2	·	0	1	·
CCCNS(=O)(=O)c1ccc(OCC(=O)NCCC2=CCCCC2)cc1	0	-6	-10	4	9.1*	1	0
COCCN1CCC(CNCc2cn(-c3cc(C)ccc3C)nc2-c2ccccc2)C1 (stereo unspecified)	-7	-14	1	-1	7.8*	3	8.6*
COc1cc(/C=N/OCC(=O)NC2CCCCC2C)ccc1OCc1ccc(Cl)cc1 (stereo unspecified)	2	-11	0	1	1	-2	·
CCOC(=O)C1=C(C)N(C)C(=O)C1CC(=O)O (stereo unspecified)	-2	7	5	-8	0	4	·
COc1ccc(C2C3=C(CCCC3=O)Nc3nc(-c4cc(OC)c(OC)c(OC)c4)nn32)cc1OC (stereo unspecified)	7	1	-11	-3	0	1	·
C=CCNC(=S)N/N=C(\C)c1ccc(OC)cc1	-23	4	-4	1	12*	8	1
CC12CCC(=O)N1C(C(=O)Nc1ccccc1F)CS2 (stereo unspecified)	27	4	-2	-2	0	0	·
O=C(Nc1ccccc1N1CCOCC1)c1cc(-c2ccncc2)nc2ccccc12	-2	-11	-5	·	0	-8	·
Cc1sc2ncnc(NCC(O)c3ccccc3)c2c1C (stereo unspecified)	26	22	-6	23	2.7*	-10	1
Cc1cc(Cl)c(OCCN2C(=O)NC(C)(C)C2=O)c(Br)c1	13	4	-5	-7	0	6	·
CN(c1ccccc1)S(=O)(=O)c1ccc(C(=O)NCc2cccs2)cc1	7	-4	1	1	2.5*	0	0
Cc1cc(SCc2ccccc2C)nc(=O)[nH]1	10	-2	-4	-3	0	1	·
O=C(N[C@@H]1CCC(=O)N(CC[C@H](Sc2ccc(Br)cc2)c2ccccc2)CC1)OCc1ccccc1	·	·	4	3	9.1*	1	1
COc1ccc(S(=O)(=O)N2CCOCC2)cc1NC(=O)C1CC1	·	·	6	3	0	3	·
O=C(O)c1cccc(Oc2ccccc2[N+](=O)[O-])c1	-15	-3	-2	4	0	-3	·
CCNc1nc(SC(C)C(=O)OC)nc(N2CCOCC2)n1 (stereo unspecified)	-28	-10	0	-5	66*	-6	-1
Clc1ccccc1OCc1nn2c(-c3ccncc3)nnc2s1	-13	-12	1	7	0	7	·
CCCCc1ccc(NC(=O)C(=O)NCCN2CCN(Cc3ccc([N+](=O)[O-])cc3)CC2)cc1	3	-6	0	-3	6.6*	-3	0
CC12CCC(=O)C=C1CCC1C2CCC2(C)C(c3csc(N)n3)CCC12 (stereo unspecified)	·	·	-3	·	7.0*	-6	3
O=c1c(Cl)c(Cl)cnn1Cc1ccc(F)cc1	29	24	4	4	0	6	·
SMILES	HSF-1 act	HSF1 inhib	NPR2 activator	DYRK1A inh	aDG glyco up	NPR1 activator	aDG glyco conf
O=C(CCN1CCCCC1)c1ccccc1	14	-3	-9	4	4.7*	62*	0
O=C(Nc1ccc(F)c(F)c1)c1ccc(F)c(S(=O)(=O)N2CCC3(CC2)OCCO3)c1	2	8	7	2	10*	-5	0
O=C(N/N=C/c1c(F)cccc1Cl)c1ccc(Cn2cc(Br)cn2)o1	5	10	-6	2	0	-7	·
CC(C)(C)Nc1nc(-c2ccc3c(c2)CCN3C(=O)C2CC2)cs1	0	2	2	-1	0	1	·
CC(C)c1ccc(-c2cc(C(=O)N3CCOCC3)c3cc(Br)ccc3n2)cc1	-1	-4	-1	-3	4.6*	4	9.4*
O=S(=O)(c1cc(C(F)(F)F)ccc1Cl)N1CCN(c2ncnc3ccccc23)CC1	·	·	-2	-2	4.5*	-1	0
CCc1ccc(CNC(=O)c2ccc(NC(=O)C3=CSCCO3)cc2)cc1	11	6	2	-1	0	-14	·
Cc1ccc(OCc2cc(C(=O)N3CCCC3)no2)cn1	15	12	3	1	0	1	·
Cc1nn(C)cc1CNC(=O)COc1ccc(Cl)cc1Cl	12	4	1	-7	15*	-4	0
CC(C)NC(=O)Cn1cc(C(=O)C2CC2)c2ccccc21	11	7	5	0	11*	0	0
Cc1cccn2cc(-c3ccc(F)cc3)nc12	47	32	-6	4	0	2	·
O=C(OCc1ccccc1)N1CCC2CC1c1cc(Cl)ccc12 (stereo unspecified)	·	·	1	·	9.7*	1	0
O=C(Nc1nc2cc3c(cc2s1)OCCO3)c1cccc(N2C(=O)CCC2=O)c1	2	12	0	45	0	6	·
Cc1nc2cc(NC(=O)c3ccc([N+](=O)[O-])s3)ccc2s1	33	29	3	-4	11*	-4	5.1*
Cc1cccc(Nc2nc(-c3c(C)nc4ccccn34)cs2)c1	-5	-1	16	1	4.4*	14	4
Clc1ccc(-c2cc(C3CCNCC3)[nH]n2)cc1	28	5	-2	3	6.9*	30	1
CCCCN(CC)CCCNC(=O)c1cn(CC)c2ccc(S(=O)(=O)N3CCc4ccccc4C3)cc2c1=O	-6	-10	-4	6	8.5*	-2	2
COc1ccc(CNC(=O)CN(Cc2ccc(OC)cc2)C(=O)CCC(=O)Nc2nccs2)cc1	13	3	-2	-6	0	2	·
CCCCCOc1ccc(NC(=O)C(=O)NCC2CCCN2CC)cc1 (stereo unspecified)	9	6	2	-1	11*	-2	15*
